Hit rate of the full screen: of about 5,500 compounds, about 2,000 (36%) were called active. Inconclusive results (about 18%) are left out. No stated cut-off is given here; in the data, active means normalized growth mostly below about 0.91 (no sharp cut-off); inconclusive means no clear call, values can overlap the other calls; inactive means mostly above about 0.92. This is one part of the list.
Assay: chemical genetic growth profiling, strain panel (AID 1159580);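 further: tested at 20 µM; growth read once vehicle control cultures reached saturation at 30 °C; 1 = growth at the plate median or of vehicle wells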
Settings: growth OD

Measured: normalized growth

CC(C)CCCC(C)C1CCC2C3=CC[C@H]4C[C@@H](O)CC[C@]4(C)C3CC[C@@]21C (some centres not stated)
inactive: S. cerevisiae deletion strains, locus YJR066W, strain TOR1, stronger effect = lower value 0.943 | S. cerevisiae deletion strains, locus YJR075W, strain HOC1, stronger effect = lower value 0.995 | S. cerevisiae deletion strains, locus YKL009W, strain mrt4, stronger effect = lower value 0.997 | S. cerevisiae deletion strains, locus YKL068W, stronger effect = lower value 1 | S. cerevisiae deletion strains, locus YKL085W, strain MDH1 (second series), stronger effect = lower value 0.988 | S. cerevisiae deletion strains, locus YKL085W, strain MDH1, stronger effect = lower value 0.988 | S. cerevisiae deletion strains, locus YKL160W, strain elf1, stronger effect = lower value 0.964 | S. cerevisiae deletion strains, locus YKR001C, strain vps1, stronger effect = lower value 0.983 | S. cerevisiae deletion strains, locus YKR026C, strain gcn3, stronger effect = lower value 0.999 | S. cerevisiae deletion strains, locus YKR091W, strain srl3, stronger effect = lower value 0.967 | S. cerevisiae deletion strains, locus YLL001W, strain dnm1, stronger effect = lower value 0.988 | S. cerevisiae deletion strains, locus YLL026W, stronger effect = lower value 0.988 | S. cerevisiae deletion strains, locus YLL041C, strain sdh2, stronger effect = lower value 0.975 | S. cerevisiae deletion strains, locus YLR027C, strain aat2, stronger effect = lower value 0.982 | S. cerevisiae deletion strains, locus YLR039C, strain RIC1, stronger effect = lower value 0.828 | S. cerevisiae deletion strains, locus YLR058C, strain SHM2, stronger effect = lower value 1.02 | S. cerevisiae deletion strains, locus YLR102C, strain apc9, stronger effect = lower value 0.99 | S. cerevisiae deletion strains, locus YLR113W, strain HOG1, stronger effect = lower value 1.03 | S. cerevisiae deletion strains, locus YLR221C, strain rsa3, stronger effect = lower value 0.946 | S. cerevisiae deletion strains, locus YLR258W, strain gsy2, stronger effect = lower value 1 | S. cerevisiae deletion strains, locus YLR262C, strain YPT6 (second series), stronger effect = lower value 0.859 | S. cerevisiae deletion strains, locus YLR262C, strain YPT6, stronger effect = lower value 0.816 | S. cerevisiae deletion strains, locus YLR268W, strain sec22, stronger effect = lower value 0.978 | S. cerevisiae deletion strains, locus YLR320W, strain mms22, stronger effect = lower value 0.952 | S. cerevisiae deletion strains, locus YLR330W, strain CHS5, stronger effect = lower value 1.04 | S. cerevisiae deletion strains, locus YLR342W, strain FKS1 (second series), stronger effect = lower value 1.04 | S. cerevisiae deletion strains, locus YLR342W, strain FKS1, stronger effect = lower value 0.994 | S. cerevisiae deletion strains, locus YLR357W, strain rsc2, stronger effect = lower value 1.04 | S. cerevisiae deletion strains, locus YLR370C, strain arc18, stronger effect = lower value 0.964 | S. cerevisiae deletion strains, locus YLR371W, strain rom2, stronger effect = lower value 0.998 | S. cerevisiae deletion strains, locus YLR384C, strain iki3, stronger effect = lower value 0.985 | S. cerevisiae deletion strains, locus YLR418C, strain cdc73, stronger effect = lower value 0.943 | S. cerevisiae deletion strains, locus YML016C, strain PPZ1, stronger effect = lower value 1.01 | S. cerevisiae deletion strains, locus YML032C, strain rad52, stronger effect = lower value 1 | S. cerevisiae deletion strains, locus YML120C, strain ndi1, stronger effect = lower value 0.965 | S. cerevisiae deletion strains, locus YML124C, strain tub3, stronger effect = lower value 0.996 | S. cerevisiae deletion strains, locus YMR058W, strain fet3, stronger effect = lower value 0.965 | S. cerevisiae deletion strains, locus YMR078C, strain ctf18, stronger effect = lower value 0.989 | S. cerevisiae deletion strains, locus YMR125W, strain sto1, stronger effect = lower value 1 | S. cerevisiae deletion strains, locus YMR129W, stronger effect = lower value 0.992 | S. cerevisiae deletion strains, locus YMR205C, strain PFK2, stronger effect = lower value 1 | S. cerevisiae deletion strains, locus YMR223W, strain ubp8, stronger effect = lower value 0.99 | S. cerevisiae deletion strains, locus YMR231W, strain pep5, stronger effect = lower value 0.991 | S. cerevisiae deletion strains, locus YMR263W, strain SAP30, stronger effect = lower value 1.03 | S. cerevisiae deletion strains, locus YMR307W, strain GAS1, stronger effect = lower value 1.05 | S. cerevisiae deletion strains, locus YNL067W, strain RPL9B, stronger effect = lower value 0.991 | S. cerevisiae deletion strains, locus YNL071W, strain lat1, stronger effect = lower value 0.932 | S. cerevisiae deletion strains, locus YNL183C, strain NPR1, stronger effect = lower value 0.939 | S. cerevisiae deletion strains, locus YNL209W, strain ssb2, stronger effect = lower value 0.987 | S. cerevisiae deletion strains, locus YNL233W, strain BNI4, stronger effect = lower value 0.984 | S. cerevisiae deletion strains, locus YNL248C, strain rpa49, stronger effect = lower value 0.922 | S. cerevisiae deletion strains, locus YNL250W, strain rad50, stronger effect = lower value 0.999 | S. cerevisiae deletion strains, locus YNL271C, strain bni1, stronger effect = lower value 0.994 | S. cerevisiae deletion strains, locus YNL298W, strain CLA4, stronger effect = lower value 0.985 | S. cerevisiae deletion strains, locus YNL307C, strain MCK1, stronger effect = lower value 0.996 | S. cerevisiae deletion strains, locus YNL322C, strain KRE1 (second series), stronger effect = lower value 0.98 | S. cerevisiae deletion strains, locus YNR049C, strain mso1, stronger effect = lower value 0.982 | S. cerevisiae deletion strains, locus YNR052C, strain pop2, stronger effect = lower value 0.984 | S. cerevisiae deletion strains, locus YOL012C, strain htz1 0.805 | S. cerevisiae deletion strains, locus YOL147C, strain pex11, stronger effect = lower value 0.994 | S. cerevisiae deletion strains, locus YOR001W, strain rrp6, stronger effect = lower value 0.946 | S. cerevisiae deletion strains, locus YOR061W, strain CKA2, stronger effect = lower value 1.01 | S. cerevisiae deletion strains, locus YOR069W, strain VPS5, stronger effect = lower value 1.01 | S. cerevisiae deletion strains, locus YOR070C, strain gyp1, stronger effect = lower value 0.985 | S. cerevisiae deletion strains, locus YOR080W, strain dia2, stronger effect = lower value 0.981 | S. cerevisiae deletion strains, locus YOR083W, strain WHI5, stronger effect = lower value 0.947 | S. cerevisiae deletion strains, locus YOR106W, strain vam3, stronger effect = lower value 0.935 | S. cerevisiae deletion strains, locus YOR136W, strain idh2, stronger effect = lower value 0.993 | S. cerevisiae deletion strains, locus YOR144C, strain elg1, stronger effect = lower value 0.998 | S. cerevisiae deletion strains, locus YOR184W, strain ser1, stronger effect = lower value 0.969 | S. cerevisiae deletion strains, locus YOR231W, strain MKK1, stronger effect = lower value 0.976 | S. cerevisiae deletion strains, locus YOR265W, strain rbl2, stronger effect = lower value 0.985 | S. cerevisiae deletion strains, locus YOR270C, strain vph1, stronger effect = lower value 0.794 | S. cerevisiae deletion strains, locus YOR290C, strain snf2, stronger effect = lower value 1.01 | S. cerevisiae deletion strains, locus YOR316C, strain cot1, stronger effect = lower value 0.988 | S. cerevisiae deletion strains, locus YPL051W, strain arl3, stronger effect = lower value 0.951 | S. cerevisiae deletion strains, locus YPL078C, strain atp4, stronger effect = lower value 0.925 | S. cerevisiae deletion strains, locus YPL106C, strain sse1, stronger effect = lower value 1.03 | S. cerevisiae deletion strains, locus YPL240C, strain hsp82, stronger effect = lower value 0.97 | S. cerevisiae deletion strains, locus YPL241C, strain CIN2, stronger effect = lower value 1.01 | S. cerevisiae deletion strains, locus YPL256C, strain CLN2, stronger effect = lower value 1 | S. cerevisiae deletion strains, locus YPR119W, strain clb2, stronger effect = lower value 0.99 | S. cerevisiae deletion strains, locus YPR141C, strain kar3, stronger effect = lower value 0.994 | S. cerevisiae deletion strains, locus YPR163C, strain tif3, stronger effect = lower value 0.994 | S. cerevisiae deletion strains, locus YPR167C, strain met16, stronger effect = lower value 1.01 | S. cerevisiae deletion strains, strain wtn01, stronger effect = lower value 0.97 | S. cerevisiae strains, strain wild type, stronger effect = lower value 1.04

From PubChem BioAssay AID1159580 (chemical genetic matrix, 2015)
